Results on 41 compounds are retold here after PubChem BioAssay (NCATS).

A short description of experiment [1]: Cytotoxicity counterscreen for inhibitors of SARS-CoV-2 cell entry (AID 1645845). Further: nearly all actives have a fitted effect of over 50% in size. The method in brief:
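Counterscreen run in the same HEK293-ACE2 line as the pseudotyped-particle entry assay, without particles. Viability after 48 h at 37 C was read as ATP luminescence, scaled between cell-containing and cell-free wells.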

The nature of experiment [2]: Primary qHTS to identify inhibitors of SARS-CoV-2 cell entry (AID 1645846). Further: nearly all actives have a fitted effect of over 45% in size. Further: potency means the concentration at half of the fitted maximal effect. As to conditions: activity change, negative = inhibition: at 57.1 µM (top of the series) unless noted. The method, boiled down: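 Inhibition of spike-mediated entry was scored in human ACE2-transfected Expi293F cells. Particles were MLV-pseudotyped with Wuhan-Hu-1 S carrying a 19-aa C-terminal deletion; signal was luciferase after two days, scaled between spike PP and fusion-protein-free PP.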
(In general: Quantitative high-throughput screening tests each substance at several concentrations.)

Structures are written as SMILES. Several values for one entry are separate records, joined by “and”; a condition that tells them apart may be missing. Identical values can stand only once. Records with an inconclusive call do not appear. Activity calls are given as the source filed them. The call rests on the fitted dose curve.

Consider `CC1(C)O[C@@H]2C[C@H]3[C@@H]4CCC5=CC(=O)C=C[C@]5(C)[C@@]4(F)[C@@H](O)C[C@]3(C)[C@]2(C(=O)CO)O1`, for which the Potency entry in experiment [1] and in experiment [2] was “inactive” throughout.
`CN(C)CCOc1ccc(/C(=C(/CCCl)c2ccccc2)c2ccccc2)cc1`: the Potency result in experiment [1] is “inactive”. In addition, the Potency in experiment [2] was 15.8 µM (active) and 20 µM (active).
For `CC(C)(C(=O)c1cccnc1)c1cccnc1`, the Potency result in experiment [1] and in experiment [2] was “inactive” each time.
For the compound `CC(=O)OCC(=O)[C@@]1(O)CC[C@H]2[C@@H]3CCC4=CC(=O)C=C[C@]4(C)[C@@]3(F)[C@@H](O)C[C@@]21C`, in experiment [1], the Potency entry was “inactive”. The activity change, negative = inhibition in experiment [2] was 2.18%.
Turning to `NCCNCCNCCNCCN`, the outcome in experiment [1] is “inactive [at 11.3 µM]”. Moreover, the activity change, negative = inhibition in experiment [2] came to 4.56% [at 11.3 µM].
With `CO/N=C(\C(=O)N[C@@H]1C(=O)N2C(C(=O)O)=C(C[N+]3(C)CCCC3)CS[C@H]12)c1csc(N)n1`, the Potency entry in experiment [1] is “inactive”. Further, in experiment [2], the activity change, negative = inhibition is -9.52%.
`COc1ccnc(CS(=O)c2nc3ccc(OC(F)F)cc3[nH]2)c1OC` (configuration not stated): the Potency result in experiment [1] and in experiment [2] was “inactive” each time.
For `Cc1ccnc(NS(=O)(=O)c2ccc(N)cc2)n1`, the Potency result in experiment [1] and in experiment [2] was “inactive” in each case.
Turning to `Cc1c(C(C)C)c(=O)n(-c2ccccc2)n1C`, in experiment [1], the Potency result was “inactive”. The activity change, negative = inhibition in experiment [2] is -4.29%.
The corresponding values for `Nc1nc(=O)n([C@@H]2CS[C@H](CO)O2)cc1F` are “inactive” and -20.7%.
The corresponding values for `NC(=O)c1ccc([N+](=O)[O-])cc1Cl` are “inactive” and -5.3%.
The matching figures for `CCCCCCCCCCCC(=O)[O][Sn]([CH2]CCC)([CH2]CCC)[O]C(=O)CCCCCCCCCCC`: “inactive” and -23.2%.
Regarding `CCn1cc(C(=O)O)c(=O)c2cc(F)c(N3CCNC(C)C3)c(F)c21` (configuration not stated), the Potency entry in experiment [1] and in experiment [2] was “inactive” in each case.
With `CC1CC(OC(=O)c2ccccc2O)CC(C)(C)C1` (configuration not stated), the Potency result in experiment [1] and in experiment [2] was “inactive” in each case.
With `Nc1ccc(S(=O)(=O)NC(=O)c2ccccc2)cc1`, the Potency result in experiment [1] and in experiment [2] was “inactive” throughout.
In the case of `NCCCCCC(=O)O`, in experiment [1], the Potency result is “inactive”. In addition, in experiment [2], the activity change, negative = inhibition is -19.8% and -25.5%.
For the compound `CN/C(=C\[N+](=O)[O-])NCCSCc1csc(CN(C)C)n1`, the Potency entry in experiment [1] and in experiment [2] was “inactive” throughout.
As for `CCO[C@H](Cc1ccc(OCCc2ccc(OS(C)(=O)=O)cc2)cc1)C(=O)O`, the Potency result in experiment [1] and in experiment [2] was “inactive” throughout.
Regarding `O=c1cc[nH]c(=O)[nH]1`, the Potency result in experiment [1] was “inactive”. The activity change, negative = inhibition in experiment [2] was -14.8%.
The corresponding values for `CCN1CC(CCN2CCOCC2)C(c2ccccc2)(c2ccccc2)C1=O` (configuration not stated) are “inactive” and -22.6%.
The matching figures for `CC(C)(C)NCC(O)COc1cccc2c1C[C@H](O)[C@H](O)C2` (some centres not stated): “inactive” and 4.34%.
The matching figures for `CC(N=C(NC#N)Nc1ccncc1)C(C)(C)C` (configuration not stated): “inactive” and -37.8%.
For `CCCCCCCCCCCCCCCC(=O)OCCC1CCN(CCCN2c3ccccc3Sc3ccc(S(=O)(=O)N(C)C)cc32)CC1`, the Potency entry in experiment [1] is “inactive”. Moreover, the activity change, negative = inhibition in experiment [2] is -4.81%.
For the compound `CC(CN(C)C)C(C)(O)Cc1ccc(Cl)cc1` (configuration not stated), in experiment [1], the Potency entry is “inactive”. Further, the activity change, negative = inhibition in experiment [2] amounted to 0.771%.
The matching figures for `CC(=O)Oc1cccc(O)c1`: “inactive” and -13.8%.
`Cc1cc2c(cc1S(N)(=O)=O)S(=O)(=O)CCC2`: the Potency result in experiment [1] and in experiment [2] was “inactive” each time.
Take `N#Cc1ccc(C(c2ccc(C#N)cc2)n2cncn2)cc1`: the Potency entry in experiment [1] is “inactive”. Besides, in experiment [2], the activity change, negative = inhibition was 0.824% and -10.9%.
As for `C=CC(N)CCC(=O)O` (configuration not stated), the Potency entry in experiment [1] and in experiment [2] was “inactive” each time.
Consider `CN[C@@H]1CCc2[nH]c3ccc(C(N)=O)cc3c2C1`, for which the Potency result in experiment [1] is “inactive”. Moreover, in experiment [2], the activity change, negative = inhibition was -34.4%.
As for `O=P(O)(O)C(O)(Cn1ccnc1)P(=O)(O)O`, the Potency entry in experiment [1] is “inactive”. Besides, the outcome in experiment [2] is “inactive [at 5.25 µM]”.
With `Cc1nnc(NS(=O)(=O)c2ccc(N)cc2)s1`, the Potency entry in experiment [1] was “inactive”. Besides, in experiment [2], the activity change, negative = inhibition is 4.32% and -12.1%.
Take `NC[C@H]1O[C@H](O[C@H]2[C@H](O[C@@H]3O[C@H](CO)[C@@H](O)[C@H]3O)C(O)[C@H](N)C[C@@H]2N)[C@H](N)[C@@H](O)[C@@H]1O` (some centres not stated): in experiment [1], the outcome is “inactive [at 11.3 µM]”. For the same compound, the activity change, negative = inhibition in experiment [2] was -2.22% [at 11.3 µM].
Take `CN(C)CCN(Cc1ccsc1)c1ccccn1`: the Potency entry in experiment [1] is “inactive”. Further, in experiment [2], the activity change, negative = inhibition is -8.15%.
For the compound `Cc1cc(C)c(NC(=O)CN(CC(=O)O)CC(=O)O)c(C)c1Br`, the Potency result in experiment [1] was “inactive”. For the same compound, in experiment [2], the activity change, negative = inhibition is -26.2%.
On to `NS(=O)(=O)c1cc(C2(O)NC(=O)c3ccccc32)ccc1Cl` (configuration not stated), for which the Potency entry in experiment [1] and in experiment [2] was “inactive” each time.
For `Cc1c(F)c(N2CCNC(C)C2)cc2c1c(=O)c(C(=O)O)cn2C1CC1` (configuration not stated), in experiment [1], the Potency entry was “inactive”. Besides, in experiment [2], the activity change, negative = inhibition was -25.6%.
Regarding `CC(=O)OCC(=O)[C@@]1(O)CC[C@H]2[C@@H]3CCC4=CC(=O)CC[C@]4(C)[C@H]3C(=O)C[C@@]21C`, the Potency entry in experiment [1] was “inactive”. Further, the activity change, negative = inhibition in experiment [2] was -2.62% and -39.8%.
Turning to `O=C1c2ccccc2C(=O)c2c1ccc(O)c2O`, the Potency entry in experiment [1] and in experiment [2] was “inactive” throughout.
Regarding `CCCCCCCCCCOc1cc2c(=O)c(C(=O)OCC)c[nH]c2cc1OCC`, the outcome in experiment [1] was “inactive [at 5.25 µM]”. The activity change, negative = inhibition in experiment [2] is -22.6% [at 5.25 µM].
`COC(=O)N/N=C/c1c[n+]([O-])c2ccccc2[n+]1[O-]`: the Potency result in experiment [1] and in experiment [2] was “inactive” each time.
Take `NS(=O)(=O)c1cc(C(=O)NN2C[C@H]3[C@H]4CCC(C4)[C@H]3C2)ccc1Cl`: the Potency entry in experiment [1] is “inactive”. The activity change, negative = inhibition in experiment [2] was -24.3%.
